Inconclusive results are not listed. Unmarked numbers belong to inactive results. Calls of active or inactive are those of the source. Calls come from the whole dose curve; as a rule, active = well fitted inhibition curve with a large enough effect; inconclusive = small, poorly fitted or top-dose-only effect; inactive = flat fitted curve, though single readings scatter. Where a SMILES comes first, the peptide text is derived from it. [ ]: non-standard residue; d: D form. ξ: configuration not given here. ξPhe(βξ-Me) = CC(c1ccccc1)C(N)C(=O)O; GABA = NCCCC(=O)O
experiment: P-glycoprotein substrates identified in KB-8-5-11 adenocarcinoma cell line, qHTS therapeutic library screen (AID 1346987); conditions: KB-8-5-11 (P-gp overexpressing) viability, CellTiter-Glo, 72 h; series mostly up to 44.5 µM; activity change, negative = cytotoxicity: at the top concentration; note: nearly all actives have a fitted effect of over 65% in size
Summary of the method: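 Steps: plate 500 KB-8-5-11 cells/well in DMEM + 10% FCS (colchicine removed); pin compounds in dose-response; incubate 72 h, 37 degree C, 5% CO2; add CellTiter-Glo, 5 min; read luminescence.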
% is set by controls: 0 for no effect and ±100 for the full control effect; potency is the fitted concentration of half-maximal effect.

Compound	activity change, negative = cytotoxicity	Potency	outcome
CC(C)O[C@@H]1O[C@H](CO)[C@@H](O)[C@H](O)[C@H]1O	6.53%		
CC[C@H]1OC(=O)[C@H](C)[C@@H](O[C@H]2C[C@@](C)(OC)[C@@H](O)[C@H](C)O2)[C@H](C)[C@@H](O[C@@H]2O[C@H](C)C[C@H](N(C)C)[C@H]2O)[C@](C)(O)C[C@@H](C)C(=O)[C@H](C)[C@H]2OC(=O)O[C@@]21C	3.48%		
Cc1cc(OCc2nnc(SC3CCCC3)n2-c2cccnc2)ccc1-c1ccc(S(C)(=O)=O)cc1		2910 nM (active)	
CC1NC(=O)CCCNC(=O)C(Cc2c[nH]c3ccccc23)NC(=O)C(C)NC(=O)C(C(C)C)NC(=O)C(C(C)c2ccccc2)NC(=O)C(C(C)C)NC1=O (stereo not drawn) (cyclo([GABA]AV[ξPhe(βξ-Me)]VAW); configuration not given here)	1.69% [at 17.3 µM]		
CC(C)(C)CCN1C[C@@H]2C(CNC(=O)c3cc(Cl)cc(Cl)c3)[C@@H]2C1 (some centres undefined)	-23.6%		
COc1ccc(CNC(=O)c2sc3nc(C)cc(C)c3c2N)cc1	-21.7%		
COc1cc(Br)c(Nc2nc(-c3c(C)nc4ncccn34)cs2)c(Br)c1		2310 nM (active)	
CC1=CC2/C=C(\C)CC[C@@H](O)[C@@H](O)[C@@H]3O[C@@H]3C(=O)[C@]23C(=O)N[C@@H](CC(C)C)[C@@H]3[C@@H]1C (some centres undefined)	-5.48% [at 17.3 µM]		
COC(=O)[C@@H](O)[C@H]1[C@@]2(C)CC3(O)[C@@H](C(=O)[C@H]2O)[C@]24O[C@]25CC(=O)O[C@@H](c2ccoc2)[C@]5(C)CCC4[C@]13C (some centres undefined)			inactive [at 17.3 µM]
COC(=O)c1ccc(OC(CO)C(O)c2ccc(O)c(OC)c2)c(OC)c1 (centres undefined)	-9.24%		
CCN(CC)CCN(Cc1ccc(-c2ccc(C(F)(F)F)cc2)cc1)C(=O)Cn1c(SCc2ccc(F)cc2)nc(=O)c2c1CCC2		18400 nM (active)	
O=C1OCC(c2ccccc2)=C1Cc1ccccc1	-14.2%		
CC(C)=CCC[C@](C)(O)[C@H]1CC[C@]2(C)[C@@H]1[C@H](O)CC1[C@@]3(C)CC[C@H](O)C(C)(C)[C@@H]3[C@@H](O[C@@H]3O[C@H](CO)[C@@H](O)[C@H](O)[C@H]3O[C@@H]3O[C@H](CO)[C@@H](O)[C@H](O)[C@H]3O)C[C@]12C (some centres undefined)			inactive [at 17.3 µM]
CC1(C)CCCC2(C)C=C(C(=O)O)C(O)CC12 (centres undefined)			inactive
C[C@@H]1CCC2C(C)(C)[C@H](O)CC[C@]2(C)[C@@]12Cc1c(O)cc3c(c1O2)CNC3=O (some centres undefined)	9.38%		
CCC(COC)n1nnc2c(Nc3ccc(OC)cc3C)nc(C)cc21 (centres undefined)	-17.4%		
Cc1cc(Nc2ncc3cc(-c4c(Cl)cccc4Cl)c(=O)n(C)c3n2)ccc1F		1300 nM (active)	
C=C(CO[C@@H]1O[C@H](CO[C@@H]2OC[C@](O)(CO)[C@H]2O)[C@@H](O)[C@H](O)[C@H]1O)C1Cc2cc(C(C)=O)ccc2O1 (some centres undefined)	8.42% [at 17.3 µM]		
CCC(C)C(=O)OC1CC(O)C23C4OCC5(C(O)CC2C1(C)C(O)O4)C3C(=O)C(O)C1(C)C(O)(c2ccoc2)CC2OC251 (centres undefined)			inactive [at 17.3 µM]
CC12CCC(OC3OC(CO)C(O)C(OC4OC(CO)C(O)C(O)C4O)C3O)CC1CCC1C2CCC2(C)/C(=C3/COC(=O)C3)CCC12O (centres undefined)	4.78% [at 17.3 µM]		

Compound	activity change, negative = cytotoxicity	Potency	outcome
C=C(C)C1CCC(C)C12CC(O)C1(C)OC1C2OC(=O)C(N)CCC(=O)O (centres undefined)	8.63%		
CCC(CC)C(=O)Nc1sc2c(c1C#N)CCC(C(C)(C)CC)C2 (centres undefined)	-13.3%		
CNC(=O)c1ccccc1Nc1nc(Nc2ccc(N3CCNCC3)cc2)ncc1Cl		461 nM (active)	
CC1(C)CCC[C@@]2(C)C1[C@H](OC(=O)/C=C/C=C/C(=O)O)C=C1COC(=O)[C@@]12O (some centres undefined)			inactive
C=C1C[C@]23C[C@H]1[C@@H](O)C[C@H]2[C@@]12C=C[C@H](O)[C@@](C)(C(=O)O1)[C@H]2[C@@H]3C(=O)O	1.24%		
COc1ccc(/C=C/C(=O)O[C@@H]2[C@@H](O)[C@H](C)O[C@@H](O[C@H]3[C@@H]4C=CO[C@@H](O[C@H]5O[C@@H](CO)[C@H](O)[C@@H](O)[C@@H]5O)[C@@H]4[C@@]4(CO)O[C@@H]34)[C@@H]2OC(C)=O)cc1	0.504% [at 17.3 µM]		
CC1(C)CCCC2(C)C(C(=O)O)=CCC12 (centres undefined)	-2.8%		
Cc1noc(-c2ccc(-c3ccc(CC(=O)O)cc3)cc2)c1NC(=O)O[C@H](C)c1ccccc1	-8.09%		
C=CC/C=C\C/C=C\CCCCCCCc1cccc(O)c1C(=O)O			inactive
Cc1cc(O)cc(O[C@@H]2O[C@H](CO)[C@@H](O)[C@H](O)[C@H]2O)c1			inactive
C1CCC[C@H]2CCCN3CC[C@@H](CCCCCC[C@@H]4CCCN5CC[C@@H](CC1)O[C@@H]45)O[C@@H]23			inactive [at 0.0709 µM]
CCN(Cc1cccnc1)C(=O)CN(c1ccc(OC)nc1)S(=O)(=O)c1ccccc1C	-2.79%		
Nc1nc(-n2cc(C(=O)O)c(=O)c3cc(F)c(N4CC(O)C4)c(Cl)c32)c(F)cc1F	-8.8%		
C/C=C1\[C@H](O[C@@H]2O[C@H](CO)[C@@H](O)[C@H](O)[C@H]2O)OC=C(C(=O)OC)[C@H]1CC(=O)O	5.74% [at 17.3 µM]		
Cc1c(F)cc(C(=O)NC2CC2)cc1-c1c(F)cn2c(C(C)(C)C)nnc2c1F	-12.4%		
C[C@@H]1CCC2C(C)(C)[C@H](O)CC[C@]2(C)[C@@]12Cc1c(O)cc3c(c1O2)CN([C@@H](CCC(=O)O)C(=O)O)C3=O (some centres undefined)			inactive [at 17.3 µM]
CC(C)S(=O)(=O)NC[C@H](C)c1ccc(NC(=O)c2cc(F)cc(F)c2)cc1	-20.4%		
Cn1cc(S(=O)(=O)c2ccc(Cl)cc2)c2cccc(N3CCNCC3)c21		20600 nM (active)	
N#Cc1ccc(C(=O)N2CCC3(CC2)N=C(N)c2c(F)ccc(F)c2N3)cn1	-9.09%		

Source: PubChem BioAssay (NCATS)
